Laboratory results reported in PubChem BioAssay (Tox21).
“And” between values parts separate entries of the source, which are not always exact repeats. Equal entries are not always repeated. Inconclusive results are not listed. The source holds several records for some structures; these can differ, active in one and inactive in another. The source made the active and inactive calls. Unless noted, calls follow the shape of the dose curve; as a rule, active = well fitted curve in the direction sought with a large enough effect in the repeat runs; inconclusive = weak or mixed curves; inactive = no such curve, though single readings can be large; an effect the other way counts as inactive or inconclusive.

Columns and labels:
[1] = qHTS assay to identify small molecule agonists of the vitamin D receptor (VDR) signaling pathway - cell viability counter screen (AID 743224); also: nearly all actives have a fitted effect of over 50% in size; also: potency is read from the fitted curve at half-maximal effect
Summary of the method: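 VDR-bla cells, 4 h after plating, exposed to compounds for 16 h at 37C; viability then read in the same wells as CellTiter-Glo luminescence after 30 min at room temperature, following the bla FRET read.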

[2] = qHTS assay to identify small molecule antagonists of the vitamin D receptor (VDR) signaling pathway - cell viability counter screen (AID 743225); also: nearly all actives have a fitted effect of over 50% in size; also: potency is read from the fitted curve at half-maximal effect
Summary of the method: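 Cells (VDR-UAS-bla HEK 293T) are plated, rested 4 h at 37C, dosed with compound and 3 nM final 1-alpha,25-dihydroxy vitamin D3, and incubated 16 h. Viability is taken from CellTiter-Glo luminescence in the reporter wells.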

[3] = qHTS assay to identify small molecule agonists of the NFkB signaling pathway - cell viability counter screen (AID 1159515; calls by dose curve; also: nearly all actives have a fitted effect of over 55% in size; also: potency is read from the fitted curve at half-maximal effect)
Summary of the method: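 NFkB-bla ME-180 cells, 2,000/well, plated overnight at 37 C; compound added for 5 hr at 37 C. Viability read in the same wells as the bla reporter, by CellTiter-Glo luminescence after 30 min at room temperature.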

[4] = qHTS assay to identify small molecule agonists of the endoplasmic reticulum stress response signaling pathway - cell viability counter screen (AID 1159517; calls by dose curve; also: nearly all actives have a fitted effect of over 50% in size; also: potency is read from the fitted curve at half-maximal effect)
Summary of the method: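 Cells, HeLa ESRE-bla; density, 1,500/well; dosing, 5 hr at 37 C, 5% CO2; readout, CellTiter-Glo luminescence after 30 min RT.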

[5] = qHTS assay to identify small molecule antagonists of the retinoid-related orphan receptor gamma (ROR-gamma) signaling pathway - cell viability counter screen (AID 1159520); also: nearly all actives have a fitted effect of over 50% in size; also: potency is read from the fitted curve at half-maximal effect
Summary of the method: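 Cytotoxicity was read from cellular ATP (CellTiter-Glo luminescence) after 16 hr at 37 C with 1 uM doxycycline induction. The inducer was added 2 hr after compound transfer to Tet-on ROR gamma CHO cells.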

[6] = qHTS assay to identify small molecule agonists of the AP-1 signaling pathway - cell viability counter screen (AID 1159525; calls by dose curve; also: nearly all actives have a fitted effect of over 55% in size; also: potency is read from the fitted curve at half-maximal effect)
Summary of the method: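 Luminescent ATP readout (Cell Titer Glo, 30 min RT), normalised to DMSO and tetra n-octyl ammonium bromide controls. Cells were ME-180 AP-1-bla in 0.5% dialyzed FBS Opti-MEM, with a 5 h, 37 °C compound exposure.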

[7] = qHTS assay to identify small molecule agonists of the AP-1 signaling pathway (AID 1159526; calls by dose curve; also: potency is read from the fitted curve at half-maximal effect)
[8] = qHTS assay to identify small molecule agonists of the RXR signaling pathway - cell viability counter screen (AID 1159529); also: nearly all actives have a fitted effect of over 50% in size; also: potency is read from the fitted curve at half-maximal effect
Summary of the method: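 Cell viability is measured by CellTiter-Glo luminescence, 30 min at room temperature, in wells already read for beta-lactamase. Engineered HEK 293T cells (RXR-alpha-UAS-bla) are dosed 16 hr at 37 C. Tetraoctyl ammonium bromide serves as positive control.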

[9] = qHTS assay to identify small molecule antagonists of the retinoid acid receptor (RAR) signaling pathway - cell viability counter screen (AID 1159551); also: nearly all actives have a fitted effect of over 35% in size; also: potency is read from the fitted curve at half-maximal effect
Summary of the method: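 C3RL4 RARE-luciferase cells, 1,000/well, incubated overnight, then dosed with compound plus 1 uM retinol (final). After 6 hr at 37 C, viability read by CellTiter-Glo ATP luminescence following 30 min at room temperature.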

[10] = qHTS assay to identify small molecule agonists of the endoplasmic reticulum stress response signaling pathway (AID 1159516; active = well fitted activation curve with a large enough effect in the signal ratio in the repeat runs, not every such curve was filed as active; the % refers to the signal ratio; also: % is scaled to controls: 0 for no effect and ±100 for the full control effect)
Summary of the method: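 CellSensor ESRE-bla HeLa cells, 1,500 per well, plated overnight, then exposed to compounds for 5 hr at 37 C. Beta-lactamase reporter read with LiveBLAzer B/G FRET substrate after 2 hr at room temperature, 405 nm excitation, 460 and 530 nm emission.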

[11] = qHTS assay to identify small molecule antagonists of the retinoic acid receptor (RAR) signaling pathway (AID 1159552; also: nearly all actives have a fitted effect of over 50% in size; also: potency is read from the fitted curve at half-maximal effect)
Summary of the method: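 Quantitative HTS in C3RL4 RARE-luciferase reporter cells. Compounds were added with 1 uM (final) retinol; luminescence was read after 6 hr.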

[12] = qHTS assay to identify small molecule antagonists of the estrogen related receptor (ERR) signaling pathway - cell viability counter screen (AID 1224818); also: potency is read from the fitted curve at half-maximal effect
Summary of the method: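 ERR cells, 2,000 per well, compound added after 6 h and incubated 17.5 h at 37 C. Viability read by CellTiter-Fluor fluorescence after a further 30 min at 37 C.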

[13] = target: Nuclear receptor ROR-gamma (Homo sapiens) (UniProt P51449); experiment: qHTS assay to identify small molecule antagonists of the retinoid-related orphan receptor gamma (ROR-gamma) signaling pathway (AID 1159521; also: nearly all actives have a fitted effect of over 50% in size; also: potency is read from the fitted curve at half-maximal effect)
Summary of the method: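 RORγ antagonism is scored from reduced reporter luminescence in Tet-on CHO cells. Induction used 1 uM final doxycycline hyclate for 16 h at 37 C, following a 2 h compound exposure.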

[14] = qHTS assay to identify small molecule agonists of the retinoic acid receptor (RAR) signaling pathway (AID 1159553); also: % is scaled to controls: 0 for no effect and ±100 for the full control effect
Summary of the method: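 C3RL4 RARE-luciferase cells were seeded at 1,000/well and grown overnight at 37 C, then exposed to compounds for 6 hr at 37 C, 5% CO2. Luciferase reagent was added and luminescence was read after 30 min at room temperature.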

[15] = target: Retinoic acid receptor RXR-alpha (Homo sapiens) (UniProt P19793); experiment: qHTS assay to identify small molecule agonists of the RXR signaling pathway (AID 1159527; calls by dose curve; also: % is scaled to controls: 0 for no effect and ±100 for the full control effect; nearly all actives have a fitted effect of over 35% in size)
Chain of Retinoic acid receptor RXR-alpha (Homo sapiens) (P19793 whole entry, looked up): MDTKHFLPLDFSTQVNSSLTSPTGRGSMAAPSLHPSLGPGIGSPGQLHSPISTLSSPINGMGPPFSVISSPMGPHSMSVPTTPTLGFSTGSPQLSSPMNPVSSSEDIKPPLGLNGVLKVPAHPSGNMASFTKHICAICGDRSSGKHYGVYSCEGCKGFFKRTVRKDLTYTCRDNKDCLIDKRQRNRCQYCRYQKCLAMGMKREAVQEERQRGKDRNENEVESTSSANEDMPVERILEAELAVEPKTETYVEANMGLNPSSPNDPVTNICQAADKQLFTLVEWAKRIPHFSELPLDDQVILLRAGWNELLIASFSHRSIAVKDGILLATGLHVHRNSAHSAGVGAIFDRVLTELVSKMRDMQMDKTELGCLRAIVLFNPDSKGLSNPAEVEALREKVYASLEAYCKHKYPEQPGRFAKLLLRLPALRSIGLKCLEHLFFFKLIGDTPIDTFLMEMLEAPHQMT
Summary of the method: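 qHTS of the Tox21 10K library in GeneBLAzer RXR-alpha HEK 293T cells carrying a beta-lactamase reporter […]; 16 hr treatment, 9-cis retinoic acid as agonist control, FRET read-out.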

[16] = qHTS assay to identify small molecule antagonists of the estrogen related receptor (ERR) signaling pathway (AID 1224819)
Summary of the method: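 ERR reporter cell line (NTP) plated at 2,000 cells/well, settled 6 h at 37C/5% CO2, then exposed to LOPAC compounds for 18 h at 37C. One-Glo luciferase luminescence read after 30 min at room temperature.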

[17] = qHTS assay to identify small molecule agonists of the estrogen related receptor (ERR) signaling pathway (AID 1224820); also: % is scaled to controls: 0 for no effect and ±100 for the full control effect
Summary of the method: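 Quantitative HTS of the LOPAC library used NTP ERR reporter cells treated 18 h at 37 C. Signal is luminescence after One-Glo addition and a 30 min room-temperature incubation.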

[18] = system: estrogen-related receptor alpha (ERRalpha) with PGC-1alpha coactivator, human; experiment: qHTS assay to identify small molecule antagonists of the estrogen related receptor signaling pathway with the pleiotropic PPARgamma coactivator (PGC) (AID 1224821; calls by dose curve)
Summary of the method: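 Quantitative HTS for antagonism: PGC/ERR cells received compounds after 6 h attachment and were incubated 18 h at 37 C, with luminescence (One-Glo) as the endpoint.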

[19] = qHTS assay to identify small molecule antagonists of the estrogen related receptor signaling pathway with the pleiotropic PPARgamma coactivator (PGC) cell viability counter screen (AID 1224822; also: potency is read from the fitted curve at half-maximal effect)
Summary of the method: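 PGC/ERR cells rested 6 h, then compound-treated 17.5 h at 37 C. CellTiter-Fluor added for 30 min at 37 C, viability measured by fluorescence intensity.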

[20] = qHTS assay to identify small molecule agonists of the estrogen related receptor signaling pathway with the pleiotropic PPARgamma coactivator (PGC) (AID 1224823); also: % is scaled to controls: 0 for no effect and ±100 for the full control effect
Summary of the method: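 Cell-based luciferase assay in the NTP-supplied PGC/ERR line, 2,000 cells/well; 18 h compound exposure at 37 C, luminescence after One-Glo.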

Measured: Potency

CN(C)c1ccc(C(=C2C=CC(=[N+](C)C)C=C2)c2ccccc2)cc1
active: [1] 219 nM and 2.11 µM | [2] 490 nM and 3.38 µM | [3] 3.09 µM and 10.7 µM | [4] 27.5 µM | [5] 5.45 µM and 4.22 µM and 10.6 µM | [6] 13.8 µM and 23.9 µM and 10.7 µM | [7] 848 nM | [8] 3.47 µM and 2.39 µM and 4.25 µM | [9] 10.6 µM [middle of 4 runs]

CNCCC(Oc1ccc(C(F)(F)F)cc1)c1ccccc1 (configuration not stated)
inactive: [10] | [4] | [5] | [6] | [9] | [12]
48.4 µM (active) and inactive: [1]
active: [8] 27.2 µM and 23.9 µM | [11] 53.8 µM

CCCCCCCCCCCCc1ccccc1O
active: [1] 10.8 µM and 19.5 µM | [2] 17.2 µM and 21.9 µM | [3] 19.2 µM and 21.9 µM | [4] 17.2 µM and 24.5 µM | [5] 60.3 µM and 27.3 µM | [13] 67.7 µM and 24.3 µM | [6] 13.6 µM and 17.4 µM | [8] 17.2 µM and 19.5 µM | [9] 61.1 µM | [11] 47.9 µM and 54.5 µM

CC(C)(c1ccccc1)c1ccc(Nc2ccc(C(C)(C)c3ccccc3)cc2)cc1
24.3 µM (active) and inactive: [13]
inactive: [1] | [2] | [3] | [4] | [5] | [6] | [8] | [9] | [11] | [14]

CCCCCCC(O)CCCCCCCCCCC(=O)O (configuration not stated)
inactive: [3] | [4] | [6] | [15] | [9] | [11] | [14]
active: [1] 19.6 µM and 11 µM

Cc1c(O)cccc1C(=O)N[C@@H](CSc1ccccc1)[C@H](O)CN1C[C@H]2CCCC[C@H]2C[C@H]1C(=O)NC(C)(C)C
active: [1] 15.1 µM and 26.6 µM | [2] 23.9 µM and 21.3 µM | [13] 23.7 µM and 9.44 µM | [12] 10.6 µM | [16] 19.6 µM | [19] 10.6 µM
inactive: [3] | [4] | [6] | [7] | [9] | [17] | [18] | [20]

O=C1OC2(c3ccc(O)cc3Oc3cc(O)ccc32)c2ccccc21
inactive: [1] | [2] | [3] | [4] | [13] | [6] | [8] | [9]

c1ccc2c(c1)-c1cccc3c1c-2cc1ccccc13
inactive: [1] | [2] | [3] | [4] | [9] | [11]
active: [5] 53.2 µM | [7] 17 µM and 38.9 µM
